{"source": "PubChem BioAssay AID2227", "about": "(Johns Hopkins Ion Channel Center, 2009)", "note": "Screen size: about 310,000 compounds; about 1,300 (0.42%) were called active.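 The calls were made as follows: active = B-score of calcium response area above 5 SD of library B-scores, with initial fluorescence ratio within 5 SD of library; inactive = the rest.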 The entries come from a sample that favours actives as a whole.", "data": [{"target": "Short transient receptor potential channel 4 (Mus musculus) (UniProt Q9QUQ5)", "sequence (Q9QUQ5 whole entry, looked up)": "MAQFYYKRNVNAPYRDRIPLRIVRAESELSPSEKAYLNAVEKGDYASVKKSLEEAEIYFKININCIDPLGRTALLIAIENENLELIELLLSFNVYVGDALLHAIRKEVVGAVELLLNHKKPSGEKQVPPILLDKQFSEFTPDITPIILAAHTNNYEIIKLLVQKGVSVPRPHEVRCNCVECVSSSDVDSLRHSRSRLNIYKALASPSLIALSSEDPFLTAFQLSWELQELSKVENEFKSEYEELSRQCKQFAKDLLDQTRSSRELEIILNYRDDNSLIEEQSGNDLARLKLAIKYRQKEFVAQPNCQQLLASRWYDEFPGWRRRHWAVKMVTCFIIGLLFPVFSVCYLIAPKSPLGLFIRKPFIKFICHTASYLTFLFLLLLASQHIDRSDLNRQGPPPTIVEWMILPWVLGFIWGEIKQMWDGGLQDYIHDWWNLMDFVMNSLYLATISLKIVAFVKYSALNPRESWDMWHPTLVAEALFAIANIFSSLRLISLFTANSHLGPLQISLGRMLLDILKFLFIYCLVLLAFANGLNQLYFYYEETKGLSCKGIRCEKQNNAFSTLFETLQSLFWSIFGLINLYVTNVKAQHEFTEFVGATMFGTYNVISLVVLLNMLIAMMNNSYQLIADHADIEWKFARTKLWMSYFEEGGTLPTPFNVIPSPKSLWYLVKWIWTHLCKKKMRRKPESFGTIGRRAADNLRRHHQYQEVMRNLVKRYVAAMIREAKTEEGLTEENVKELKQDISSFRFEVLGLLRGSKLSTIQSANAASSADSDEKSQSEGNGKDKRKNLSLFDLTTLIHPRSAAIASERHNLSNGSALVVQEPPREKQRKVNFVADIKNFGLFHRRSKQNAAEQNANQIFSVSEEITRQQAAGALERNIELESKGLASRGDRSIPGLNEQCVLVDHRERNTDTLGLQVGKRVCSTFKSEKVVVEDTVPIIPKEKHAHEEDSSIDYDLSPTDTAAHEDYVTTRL", "test": "positive allosteric modulators of TRPC4, primary screen, cell-based, mouse TRPC4beta, HEK293 mu-opioid, Fluo-4 calcium (AID 2227);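 as to B-score: B-score of integrated fluorescence ratio over time as area under calcium response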", "details": "DAMGO EC20, Fluo-4 Ca2+ flux, at 10 µM; active compounds read high", "values": [{"smiles": "O=C(COc1ccc(Cl)cc1)Nc1ccc2c(c1)OCO2", "B-score": "inactive"}, {"smiles": "Cc1ccc(CN(CC(=O)NC2CCCCC2)C(=O)c2csnn2)cc1", "B-score": "inactive"}, {"smiles": "O=C1/C(=C\\c2cccnc2)CN(Cc2ccccc2)C/C1=C\\c1cccnc1", "B-score": "inactive"}, {"smiles": "COc1nc(NC2CCCCC2)nc(N2CCCCCC2)n1", "B-score": "inactive"}, {"smiles": "Cc1sc2nc(SCCO)n(-c3ccccc3)c(=O)c2c1C", "B-score": "inactive"}, {"smiles": "C(=N\\n1cnnc1)/c1cccnc1", "B-score": "inactive"}, {"smiles": "COc1cc(/C=C2/SC(=S)N(Cc3ccccc3)C2=O)cc(OC)c1O", "B-score": "inactive"}, {"smiles": "Cc1cc(Nc2cccc(F)c2)n2ncnc2n1", "B-score": "inactive"}, {"smiles": "Oc1cccc(/C=N/Nc2ccc(Cl)nn2)c1O", "B-score": "inactive"}, {"smiles": "CCCCN(CC)C(=O)C1CCCN(S(=O)(=O)c2cccc3nsnc23)C1", "note": "(centres undefined)", "B-score": "inactive"}, {"smiles": "CCCOc1ccc(Cn2ccnc2)cc1[N+](=O)[O-]", "B-score": "inactive"}, {"smiles": "COc1ccc(-c2cc(C(=O)N3CCN(Cc4ccc5c(c4)OCO5)CC3)on2)cc1OC", "B-score": "inactive"}, {"smiles": "FC(F)(F)COc1nc(N2CCCCC2)nc(N2CCNCC2)n1", "B-score": "27 (active)"}, {"smiles": "CCOc1ccccc1NC(=S)NC(=O)CCc1ccccc1", "B-score": "inactive"}, {"smiles": "CCC(=O)/C(=C(/O)c1ccccc1)c1nc2ccccc2[nH]1", "B-score": "inactive"}, {"smiles": "Cc1cc(-c2ccccc2)n2nc(C)c(-c3ccccc3)c2n1", "B-score": "inactive"}, {"smiles": "CCn1c2ccccc2c2cc(NC(=O)COC(=O)c3cc(S(=O)(=O)N4CCCCC4)ccc3Cl)ccc21", "B-score": "inactive"}, {"smiles": "CCOC(=O)N1CCN(CCC(=O)Nc2ccccc2)CC1", "B-score": "inactive"}, {"smiles": "COc1cc(CCC(=O)Nc2ccncc2Cl)cc(OC)c1OC", "B-score": "inactive"}, {"smiles": "CCn1cc(CN2CCN(CC(C)(C)C)C(CCO)C2)c2ccccc21", "note": "(centres undefined)", "B-score": "inactive"}, {"smiles": "O=C(NCCc1ccccc1)C1CC1", "B-score": "inactive"}, {"smiles": "N#Cc1ncc(C(F)(F)F)cc1Oc1cccnc1", "B-score": "inactive"}, {"smiles": "O=S(=O)(Nc1cccc(-n2cnnn2)c1)c1cnc(Cl)c(Cl)c1", "B-score": "inactive"}, {"smiles": "O=C(Nc1nnc(SCc2c(Cl)cccc2Cl)s1)c1cccc([N+](=O)[O-])c1", "B-score": "inactive"}, {"smiles": "O=C(NCc1ccccc1)c1ccc(S(=O)(=O)Nc2cccc(C(F)(F)F)c2)cc1", "B-score": "17 (active)"}, {"smiles": "Cc1ccc(C(=O)NCCc2nnc(SCC(=O)Nc3cccc(C(=O)O)c3)n2C)cc1", "B-score": "inactive"}, {"smiles": "Cc1ccc(Cl)cc1NC(=O)CN1CCN(S(=O)(=O)N2CCOCC2)CC1", "B-score": "inactive"}, {"smiles": "NC(=O)C1(N2CCCCC2)CCN(C(=O)c2ccc(C#Cc3ccccc3)o2)CC1", "B-score": "inactive"}, {"smiles": "CS/C(=C\\C(=O)c1ccco1)Nc1ccccc1Cl", "B-score": "inactive"}, {"smiles": "COc1ccc(-c2nnn(CC(=O)N(CCO)C(C(=O)NC3CCCC3)c3ccc(F)cc3)n2)cc1", "note": "(centres undefined)", "B-score": "inactive"}, {"smiles": "COc1cccc(NC(=O)CSc2nccn(-c3ccc4c(c3)OCCO4)c2=O)c1", "B-score": "inactive"}, {"smiles": "CCc1c(C)nc2c(-c3ccccc3)c(C)nn2c1Nc1ccc(NC(C)=O)cc1", "B-score": "27 (active)"}, {"smiles": "Cc1ccc(C)c(CN2CCC(CNC(=O)Nc3ccc(C)c(F)c3)CC2)c1", "B-score": "10 (active)"}, {"smiles": "CCOc1ccc(NS(=O)(=O)c2ccc(C)c(C(N)=O)c2)cc1", "B-score": "inactive"}, {"smiles": "COC(=O)C(C)Sc1nc2c(c(=O)n(C)c(=O)n2C)n1Cc1cccc(C)c1", "note": "(centres undefined)", "B-score": "inactive"}, {"smiles": "Cc1cccc(NC(=O)c2cc([N+](=O)[O-])ccc2N2CCN(C)CC2)c1", "B-score": "21 (active)"}, {"smiles": "Oc1c(Br)cccc1/C=N/Nc1c(F)c(F)c(F)c(F)c1F", "B-score": "11 (active)"}, {"smiles": "Clc1cccc(Cl)c1OCCOCCNCc1ccccc1", "B-score": "inactive"}, {"smiles": "CC1CCCCC1NC(=O)CO/N=C/c1ccc(OC(F)F)cc1", "note": "(centres undefined)", "B-score": "inactive"}, {"smiles": "NC(=O)C1=C[C@@H](c2csc3ccccc23)C[C@@H](OCc2ccc(CO)cc2)O1", "B-score": "inactive"}, {"smiles": "Cc1ccc(NC(=O)c2cnc(SCC(=O)NCC3CCCO3)n(C)c2=O)cc1", "note": "(centres undefined)", "B-score": "inactive"}, {"smiles": "COc1ccccc1CNS(=O)(=O)CC12CCC(CC1=O)C2(C)C", "note": "(centres undefined)", "B-score": "inactive"}, {"smiles": "COc1ccc(OC)c(S(=O)(=O)N2CCCC(C(=O)NCCc3ccccc3)C2)c1", "note": "(centres undefined)", "B-score": "inactive"}, {"smiles": "Cc1cccc(Cn2c(N3CCN(c4ccccc4)CC3)nc3c2c(=O)n(C)c(=O)n3C)c1", "B-score": "41 (active)"}, {"smiles": "O=c1c(-c2ccccc2Cl)c[nH]n1-c1ccccc1", "B-score": "inactive"}, {"smiles": "COC(=O)c1cc(N2CCNCC2)nc2ccccc12", "B-score": "39 (active)"}, {"smiles": "Cc1ccc(CN2CCN(/N=C/c3ccco3)CC2)c(C)c1", "B-score": "inactive"}, {"smiles": "CC(=C1C(=O)c2ccccc2C1=O)N1CCN(c2ccccn2)CC1", "B-score": "inactive"}, {"smiles": "COc1cc(NC(=O)NCC2CCN(Cc3ccc(C)cc3)CC2)cc(OC)c1OC", "B-score": "inactive"}, {"smiles": "CC(NS(=O)(=O)c1ccc(Br)cc1)C(=O)NCC1CCCO1", "note": "(centres undefined)", "B-score": "inactive"}, {"smiles": "COC(=O)c1cc(S(=O)(=O)N2CCC(C(N)=O)CC2)oc1C", "B-score": "inactive"}, {"smiles": "CCCC(C)c1nnc(NC(=O)C2CC(=O)N(c3ccc(OCC)cc3)C2)s1", "note": "(centres undefined)", "B-score": "inactive"}, {"smiles": "Cc1ccc(C)c(OCCC(=O)Nc2cccc(S(=O)(=O)N3CCCC3)c2)c1", "B-score": "inactive"}, {"smiles": "CC(=O)OCCOCn1cnn2c(=O)c(Br)c(C)nc12", "B-score": "inactive"}, {"smiles": "CN(C)CCn1c(=S)[nH]c2ccc(Cl)cc2c1=O", "B-score": "14 (active)"}, {"smiles": "CC1CN(CCOc2ccccc2[N+](=O)[O-])CC(C)O1", "note": "(centres undefined)", "B-score": "inactive"}, {"smiles": "O=C(N/N=C/c1ccc(OCC2COCCO2)cc1)c1ccc(Br)cc1", "note": "(centres undefined)", "B-score": "inactive"}, {"smiles": "CC(=N\\NC(=O)c1cc(Br)ccc1O)/C(=N/O)C(=O)Nc1ccccc1", "B-score": "inactive"}, {"smiles": "NC(=O)C1=C[C@H](c2csc3ccccc23)C[C@H](OCc2ccc(CO)cc2)O1", "B-score": "inactive"}, {"smiles": "CCn1cc(C(=O)N2CCN(Cc3ccc4c(c3)OCO4)CC2)c2cc(OC)c(OC)cc2c1=O", "B-score": "inactive"}, {"smiles": "COc1ccccc1NC(=O)Nc1nc(CC(=O)Nc2ccccc2F)cs1", "B-score": "inactive"}, {"smiles": "COc1ccc(N2CC(C(=O)NCCN3C(=O)S/C(=C\\c4cccnc4)C3=O)CC2=O)c(OC)c1", "note": "(centres undefined)", "B-score": "inactive"}, {"smiles": "CN1CCN(c2cc3c(cc2F)c(=O)c(C(=O)O)cn3CCF)CC1", "B-score": "inactive"}, {"smiles": "CCc1nc2oc3ccccc3c(=O)c2c(=O)n1Cc1ccc(OC)cc1", "B-score": "inactive"}, {"smiles": "COc1ccccc1C1C2=C(COC2=O)Nc2cc3c(cc21)OCO3", "note": "(centres undefined)", "B-score": "inactive"}, {"smiles": "Cc1ccc(CN2CCN(/N=C/c3cccnc3)CC2)c(C)c1", "B-score": "12 (active)"}, {"smiles": "Cc1ccccc1OC/C(O)=C(\\C#N)c1nc2ccccc2[nH]1", "B-score": "inactive"}, {"smiles": "O=C(/C=C/c1ccc(Cl)c([N+](=O)[O-])c1)c1cccnc1", "B-score": "inactive"}, {"smiles": "COc1ccccc1OCc1ccc(C(=O)N2CCN(C)CC2)o1", "B-score": "inactive"}, {"smiles": "Cc1c(NC(=O)C(=O)N/N=C/c2cccs2)c(=O)n(-c2ccccc2)n1C", "B-score": "inactive"}, {"smiles": "CCn1cc(C(=O)NCC(=O)NC(C)(C)CO)c(=O)c2cc3c(cc21)OCO3", "B-score": "inactive"}, {"smiles": "C=CCC1(C(=O)N(C)Cc2ccccc2)CCN(C(=O)OC(C)(C)C)CC1", "B-score": "inactive"}, {"smiles": "O=C(NC1CC1)C1=C[C@H](c2c[nH]c3ccccc23)C[C@H](OCc2ccc(CO)cc2)O1", "B-score": "11 (active)"}, {"smiles": "Cc1ccc(-c2nnn(CC(=O)N(CCO)C(C(=O)NC(C)(C)C)c3ccncc3)n2)cc1", "note": "(centres undefined)", "B-score": "10 (active)"}, {"smiles": "Cc1ccc(CN2CCN(c3ncccn3)CC2)c(C)c1", "B-score": "inactive"}, {"smiles": "CC(=O)Nc1ccc(S(=O)(=O)N2CCN(CCCOc3cc(C)ccc3C)CC2)cc1", "B-score": "32 (active)"}, {"smiles": "Cc1cc(/C=N/n2cnnc2)c(C)n1-c1ccc2ncccc2c1", "B-score": "inactive"}, {"smiles": "COc1ccc(CSc2nnnn2-c2ccc(C(=O)O)cc2)cc1", "B-score": "inactive"}, {"smiles": "Cc1c(-c2nn(C)c(=O)c3ccccc23)oc2ccc(F)cc2c1=O", "B-score": "inactive"}, {"smiles": "CCOc1ccc(S(=O)(=O)NCCCn2ccnc2)cc1NC(C)=O", "B-score": "inactive"}, {"smiles": "O=C(CN1CCN(Cc2ccccc2)CC1)Nc1ccc(F)c(F)c1", "B-score": "inactive"}, {"smiles": "O=C(c1ccc(NS(=O)(=O)c2ccc3[nH]c(=O)[nH]c3c2)cc1)N1CCCCC1", "B-score": "inactive"}, {"smiles": "CN1CCC(=O)N([C@H](CO)Cc2ccccc2)CC1", "B-score": "inactive"}, {"smiles": "CCc1ccc(/C=N/NC(=O)c2nnn(-c3nonc3N)c2CN2CCc3ccccc32)cc1", "B-score": "inactive"}, {"smiles": "O=c1c2ccccc2oc2nc(C3CCCCC3)n(Cc3ccco3)c(=O)c12", "B-score": "29 (active)"}, {"smiles": "Clc1c(OCCCn2ccnc2)ccc2ccccc12", "B-score": "15 (active)"}, {"smiles": "COc1ccccc1CNC(=O)C1CCN(S(=O)(=O)c2ccc3c(c2)CC(C)N3C(=O)C2CC2)CC1", "note": "(centres undefined)", "B-score": "inactive"}, {"smiles": "CCOc1ccc(Br)cc1S(=O)(=O)Nc1ccc(C(=O)OC(C)C(=O)N(C)c2ccccc2)cc1", "note": "(centres undefined)", "B-score": "inactive"}, {"smiles": "O=S(=O)(c1ccccc1)c1nc(Cc2ccccc2)oc1N1CCOCC1", "B-score": "inactive"}, {"smiles": "CCn1cc(C(=O)NCCO)c(=O)c2cc(F)c(N3CCN(C)CC3)cc21", "B-score": "inactive"}, {"smiles": "O=C1c2ccccc2C(=O)c2c1cccc2N1CCN(CCO)CC1", "B-score": "inactive"}, {"smiles": "CC(=O)c1c(C)n(-c2ccc(N(C)C)cc2)c2ccc(OCC(N)=O)cc12", "B-score": "inactive"}, {"smiles": "CSc1nnc(C2CCCN(CC(=O)Nc3ccccc3N3CCOCC3)C2)n1C(C)C", "note": "(centres undefined)", "B-score": "inactive"}, {"smiles": "COC(=O)c1c(NC(=O)CN2CCN(S(=O)(=O)c3ccccc3[N+](=O)[O-])CC2)sc2c1CCC(C)C2", "note": "(centres undefined)", "B-score": "inactive"}, {"smiles": "Cc1ccc(N2C(=O)C(NC(=O)c3c(F)cccc3F)(C(F)(F)F)C3=C2CC(C)(C)CC3=O)cc1", "note": "(centres undefined)", "B-score": "119 (active)"}, {"smiles": "CCOc1cc(C(=S)N2CCOCC2)ccc1O", "B-score": "inactive"}, {"smiles": "O=S(=O)(c1ccc(F)cc1)N1CCN(Cc2ccccc2C(F)(F)F)CC1", "B-score": "11 (active)"}, {"smiles": "Clc1ccc(CN2CCN(/N=C/c3cccnc3)CC2)cc1", "B-score": "12 (active)"}, {"smiles": "CCCCCCn1cc(C(=O)O)c(=O)c2cc(F)c(N3CCCCC3)cc21", "B-score": "12 (active)"}, {"smiles": "Cc1cccc(NC(=O)c2cccc(S(=O)(=O)N3CCCC3)c2)n1", "B-score": "inactive"}, {"smiles": "O=C(N/N=C/c1ccc(Cl)cc1)c1nc2ccc([N+](=O)[O-])cc2c(=O)[nH]1", "B-score": "inactive"}, {"smiles": "CCOC(=O)c1cc2cc3ccccc3cc2oc1=O", "B-score": "13 (active)"}, {"smiles": "CC(C)c1nc(CNC(=O)CC2C(=O)NCCN2Cc2cccc(F)c2F)cs1", "note": "(centres undefined)", "B-score": "inactive"}, {"smiles": "CCOc1ccc(Nc2nc(Cc3nnc(SCC(=O)NC4CCCC4)n3C)cs2)cc1", "B-score": "inactive"}]}]}
